Source: PubChem BioAssay (NCI)
About 83,000 compounds went through this panel and 20% of them were active in at least one assay; those are over-represented in the sample as a whole.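 Note: values are percent growth. 100 is the growth of untreated cells, values between 100 and 0 indicate rising inhibition; between -100 and 0 indicates cell death.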 A number with no mark means an inactive call. Activity calls are given as the source filed them.

tested on: UACC-62 melanoma; test: NCI-60 one-dose screen, 48 h (100 = growth as untreated, 0 = no growth, -100 = all killed); conditions: 10 µM unless noted
Protocol: Growth inhibition of the UACC-62 human tumor cell line is measured as a screen for anti-cancer activity. Cells are grown in 96 well plates and exposed to the test compound for 48 hours. Compounds are tested at a single concentration, which is 10^-5 M for most compounds. The reported endpoint is percent growth (GI% or GIPRCNT), where numbers from 0 - 100% represent growth inhibition, and numbers from -100% - 0 represent cell death. For example, a value of 40 represents 60% growth inhibition. A value of 0 means no net growth occurred over the course of the experiment. A value of -40 indicates 40% of cells at the beginning of the experiment died by the end of the experiment. A value of -100 means all cells are dead at the end of the experiment.
NCI-60 Human Tumor Cell Lines Screen was performed using the standard one-dose NCI protocol, which is described in more detail at https://dtp.cancer.gov/discovery_development/nci-60/default.htm.
Compounds with GIPRCNT values below 10 were considered active. Activity score was based on GIPRCNT using the following formula: […]
Score is 0 for GIPRCNT values of 100 or above, 50 for GIPRCNT values of 0, and 100 for GIPRCNT values of -100.

Q: For `COc1ccc2nc3cc(Cl)ccc3c(N3CCN(c4ccnc(N5CCN(C)CC5)n4)CC3)c2c1`, which growth is on record?
A: 94.1%

Q: Which growth does the source give for `CC(=O)Oc1ccc(Nc2c3ccccc3nc3ccccc23)cc1` here?
A: -45.3% (active)

Q: Which growth does the source give for `O=C(O)c1ccccc1Nc1cccc(S(F)(F)(F)(F)F)c1` here?
A: 93.7%

Q: Which growth does the source give for `Oc1ccc(Nc2nccc(-c3ccc4ccccc4c3)n2)cc1` here?
A: 39.4%

Q: `Cn1cc(-c2csc(-c3cn(C)c4ncccc34)n2)c2ccccc21` was tested. Which growth did it give?
A: 47%

Q: For `COc1cc(C2CC(=O)c3c(C)nn(-c4nc5ccccc5[nH]4)c3C2)cc(OC)c1OC` (stereo not given), which growth is on record?
A: 90.8%

Q: Which growth does the source give for `OCCNCCNc1c2ccccc2nc2ccccc12` here?
A: 66.6%

Q: Which growth does the source give for `COc1ccc(-c2cnoc2-c2cc(OC)c3c(c2)OCCO3)cc1` here?
A: 13.4%

Q: `O=C(CO[N+](=O)[O-])Nc1ccc(C(=O)/C=C/c2ccc(Cl)cc2)cc1` was tested. Which growth did it give?
A: 49.2%

Q: For `CC/C=C\C[C@H](F)C/C=C1/C(=O)C=C[C@@H]1C/C=C\CCCC(=O)O`, which growth is on record?
A: 27.5%

Q: How did the growth turn out when `CC1CN(Cc2ccco2)C(=S)N(c2ccccc2)C1=O` (stereo not given) was run?
A: 93.2%

Q: How did the growth turn out when `COc1cccc(-c2nc3sccn3c2-c2ccnc(NCCCNS(=O)(=O)c3ccc(Cl)cc3)c2)c1` was run?
A: 6.77% (active)

Q: For `Nc1cc(O)cc2cccnc12`, which growth is on record?
A: 89.5%

Q: `c1ccc(-c2nc(N3CCOCC3)c3c4c(sc3n2)CCCCC4)nc1` was tested. Which growth did it give?
A: 56.1%

Q: How did the growth turn out when `O=C1CC(c2nc3ccccc3s2)CN1C1CCCCC1` (stereo not given) was run?
A: 93.9%

Q: For `COc1ccc(S(=O)(=O)NCCCNc2cc(-c3c(-c4cccc(OC)c4)nc4sccn34)ccn2)cc1`, which growth is on record?
A: 20.4%

Q: `CCOC(=O)C(=Cc1ccccc1F)C(=O)OCC` was tested. Which growth did it give?
A: 94.9%

Q: Which growth does the source give for `CC(=O)OC1Oc2cc(C)c(C)cc2-c2oc(=O)c(-c3cc4ccc(N(C)C)cc4oc3=O)cc21` (stereo not given) here?
A: 61.6%

Q: With `COc1ccc(CCN2CCCn3c2nc2ccccc2c3=O)cc1` as the compound, how does the growth read?
A: 26.5%

Q: With `O=C(Nc1cccc2[nH]c(C(F)(F)F)nc12)c1ccc(Br)cc1F` as the compound, how does the growth read?
A: -1.06% (active)

Q: With `CCOC(=O)CC(=O)c1c(C)cc(C)cc1C` as the compound, how does the growth read?
A: 96.9%

Q: `CC1(C)OCC2OC3(C(=O)O)OC(C)(C)OC3C2O1` (stereo not given) was tested. Which growth did it give?
A: 111%

Q: `CS(=O)(=O)c1c(Nc2ccccc2)n[nH]c1N` was tested. Which growth did it give?
A: 92.4%

Q: How did the growth turn out when `O=C1C2CC=CCC2C(=O)N1CNc1ccc(Cl)cc1` (stereo not given) was run?
A: 62.7%

Q: With `CCCCOc1ccc(NC(=O)n2nc(NC(C)=O)c3cc(NC(C)=O)ccc32)cc1` as the compound, how does the growth read?
A: 91.8%

Q: Which growth does the source give for `C=C1CC2(OC1=O)C(=O)N(CCCCCCCN1C(=O)C3(CC(=C)C(=O)O3)c3ccccc31)c1ccccc12` (stereo not given) here?
A: 34.9%

Q: For `COc1ccc(/C=C2\CN(C(=O)CCN3CCC(=NO)CC3)C/C(=C\c3ccc(OC)cc3)C2=O)cc1`, which growth is on record?
A: -70.2% (active)

Q: Which growth does the source give for `C=C1C(=O)O[C@H]2[C@H]1CC/C(Cn1cc(Cn3ccc4cc(Cl)ccc43)nn1)=C\CC[C@@]1(C)O[C@@H]21` here?
A: 5.99% (active)

Q: For `CCOC(=O)N1CCN(c2nc(Nc3cc(C)[nH]n3)c3ccccc3n2)CC1`, which growth is on record?
A: 66.8%

Q: With `N#Cc1c2c(nc3n[nH]c(N)c13)CCCC2` as the compound, how does the growth read?
A: 101%

Q: How did the growth turn out when `O=C1Nc2ccccc2/C1=C/C(=N/c1nnc(-c2ccc(Cl)cc2)s1)c1ccccc1` was run?
A: 51.7%

Q: Which growth does the source give for `COc1ccc2nc3cc(Cl)ccc3c(N3CCN(c4nccc(NCc5ccccc5)n4)CC3)c2c1` here?
A: 85.2%

Q: With `CCN(CC)CC(C)(C)C(=O)/C=C/c1ccccc1` as the compound, how does the growth read?
A: 39.8%

Q: `CCN(CC)CCCC(C)N/C(=C1\C(=O)NC(=O)\C1=C(/NC(C)CCCN(CC)CC)c1cccc(OC)c1)c1cccc(OC)c1` (stereo not given) was tested. Which growth did it give?
A: -14.7% (active)

Q: With `O=C(O)c1ccc2c(c1Sc1ccccc1)C(=O)c1ccccc1C2=O` as the compound, how does the growth read?
A: 87.5%

Q: With `Oc1ccccc1N=Cc1c(O)ccc2ccccc12` as the compound, how does the growth read?
A: 63.8%

Q: With `C/C(Cc1ccc(Cl)cc1)=C(\c1ccc(OCCN2CCCCCC2)cc1)c1ccc(OC(=O)Cc2ccccc2)cc1` as the compound, how does the growth read?
A: 75.1%

Q: How did the growth turn out when `C=C1CCC2C3(C)COC(C)(C)OC3CCC2(C)C1C/C=C1/C(=O)OCC1OC(C)=O` (stereo not given) was run?
A: 41.9%

Q: Which growth does the source give for `O=S(=O)(Nc1ccc(Cl)cc1Cl)c1ccc(-c2cnc(C3CC3)o2)cc1` here?
A: 35.3%

Q: With `CCN(CC)CC(C)Nc1ccc([N+](=O)[O-])c2sc3ccccc3c(=O)c12` (stereo not given) as the compound, how does the growth read?
A: 33.5%
